Experimental findings from PubChem BioAssay (NCI) are described below.

Common to all, as to test: NCI-60 one-dose screen, 48 h (100 = growth as untreated, 0 = no growth, -100 = all killed)
Details in all cases: 10 µM unless noted

In assay [1] the test system is DU-145 prostate.
Assay [2] concerns K-562 leukemia.
The subject of assay [3] is MALME-3M melanoma.
For assay [4], the system named is MDA-MB-231 breast.
Assay [5] deals with RXF 393 renal.
In assay [6] the test system is SF-268 CNS.
Assay [7] concerns SF-295 CNS.
The test system of assay [8] is SF-539 CNS.
In assay [9] the test system is UACC-257 melanoma.
In assay [10] the test system is M14 melanoma.
Assay [11] has as its system HCT-15 colon.
Assay [12] has as its system HT29 colon.
Assay [13] concerns SNB-75 CNS.
Assay [14] concerns SNB-19 CNS.
Assay [15] has as its system U251 CNS.
In assay [16] the test system is PC-3 prostate.
Assay [17] concerns SK-MEL-5 melanoma.
The test system of assay [18] is UACC-62 melanoma.
Assay [19] has as its system LOX IMVI melanoma.
For assay [20], the system named is SK-MEL-28 melanoma.

This is part of a sample that, as a whole, favours compounds with a hit. Of some 83,000 tested, about 20% had one in any assay.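 Interpretation: 100, growth as untreated; towards 0, rising growth inhibition; 0, no net growth; 0 to -100, cell death. Compounds scoring below 10 were considered active.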 A number with no mark means an inactive call. Calls of active or inactive are those of the source.

For the compound `CCCCn1c(=O)c(-c2cc(-c3ccc(Cl)cc3)nc(-c3ccc(Cl)cc3)c2)cc2cc(C)ccc21`, the growth is 112% in assay [1]; 99.3% in [2]; 105% in assay [3]; 92.8% in assay [4]; 105% in assay [5]; 98% in [6]. The growth is 99.1% in assay [7]; 97.9% in [8]; 100% in assay [9]; 102% in [10]; 101% in [11]; 101% in assay [12]. Moreover, the growth in assay [13] is 98.5%; in assay [14], 98.8%; in assay [15] it was 106%; in assay [16], 97.2%; in assay [17], 104%; in assay [18] it was 89.7%. The growth in assay [19] was 98.5%; in assay [20], 107%.

`O=C(/C=C/c1sc(Cl)nc1Cl)c1ccccc1`: the growth in [1] was 99.1%; in [2], 10.8%; in [3], 95.7%; in assay [4], 98.7%; in assay [5], 99.7%; in assay [6] it was 104%. In addition, the growth is 102% in [7]; 72.3% in assay [8]; 94.9% in assay [9]; 79.8% in [10]; 30.4% in [11]; 88.6% in assay [12]. Further, the growth in assay [13] was 86.5%; in [14], 96%; in assay [15], 69.9%; in [16], 84.8%; in [17] it was 102%; in assay [18] it was 93.5%. For the same compound, the growth in assay [19] was 3.61% (active); in [20], 95.4%.

As to `c1ccc(Nc2cc(-c3cccnc3)[nH]n2)cc1`, the growth was 100% in assay [1]; 101% in assay [2]; 118% in [3]; 107% in assay [4]; 107% in assay [5]; 85.8% in assay [6]. Also, the growth in [7] is 97.6%; in assay [8] it was 70.2%; in [9], 100%; in assay [10] it was 117%; in [11], 101%; in assay [12], 100%. Further, the growth in [13] was 52.8%; in assay [14], 77.9%; in assay [15] it was 84%; in assay [16], 102%; in assay [17] it was 101%; in assay [18], 102%. Moreover, the growth was 103% in [19] and 105% in assay [20].

Regarding `C=C1C(=O)O[C@H]2[C@H]1CC/C(COC(=O)CSCC(=O)OC/C1=C/CC[C@@]3(C)O[C@H]3[C@H]3OC(=O)C(=C)[C@@H]3CC1)=C\CC[C@@]1(C)O[C@@H]21`, the growth is 50.3% in [1]; 9.77% (active) in assay [2]; -10.3% (active) in assay [3]; -16.8% (active) in assay [4]; -86.3% (active) in assay [5]; 57.8% in assay [6]. Further, the growth is 88.1% in [7]; 19.3% in [8]; 9.23% (active) in [9]; 1.21% (active) in [10]; 5.12% (active) in [11]; -26% (active) in assay [12]. In addition, the growth in [13] is 81.8%; in assay [14] it was 69.1%; in assay [15], 34.3%; in assay [16], 46.9%; in [17] it was 63.2%; in assay [18], 42.4%. For the same compound, the growth was -25.2% (active) in [19] and -3.76% (active) in assay [20].

On to `CC([C@H]1CCC2C3CCC4C[C@@H](NC=O)CC[C@]4(C)C3CC[C@@]21C)N(C)C` (stereo not given in full), for which the growth was 34.1% in assay [1]; -39.8% (active) in [2]; -57.6% (active) in assay [3]; -13.9% (active) in assay [4]; -51.2% (active) in assay [5]; -70% (active) in [6]. For the same compound, the growth in assay [7] is -38.8% (active); in assay [8], -78.4% (active); in assay [9], -48.3% (active); in assay [10], -48.8% (active); in assay [11], -59.7% (active); in assay [12], -49.4% (active). In addition, the growth was -1.26% (active) in assay [13]; 44.6% in assay [14]; 4.82% (active) in [15]; 5.08% (active) in assay [16]; -96.7% (active) in assay [17]; -51.3% (active) in assay [18]. Further, the growth in assay [19] is -58.7% (active); in assay [20] it was -94.2% (active).

For `CCN1C(=O)N(CC)C2Nn3c(s/c(=C4\C(=O)N(CC(C)C)c5ccccc54)c3=O)=NC21` (stereo not given), the growth in assay [1] is 34.5%; in assay [2], 15.6%; in assay [3], 70%; in [4] it was 19.6%; in assay [5] it was -3.71% (active); in assay [6], 66.1%. Further, the growth in assay [7] is 42.4%; in [8], 7.6% (active); in [9] it was 87.5%; in assay [10], 18.9%; in [11], 27.3%; in [12], 86.4%. Also, the growth was 14.1% in assay [13]; 54.7% in assay [14]; 36.3% in assay [15]; 38.1% in assay [16]; 39.9% in [17]; 45.3% in assay [18]. Moreover, the values for the growth in [19] and in [20] were 54.2% and 66%, respectively.

Consider `CN(C)c1ccc2nc3ccc(=[N+](C)C)c([N+](=O)[O-])c-3sc2c1`, for which the growth in [1] was 54%; in [2] it was 23.8%; in assay [3] it was 9.75% (active); in assay [4] it was 2.84% (active); in assay [5], 79.7%; in [6] it was 33.4%. Besides, the growth was -1.42% (active) in assay [7]; 36.6% in assay [8]; 12.8% in assay [9]; 9.93% (active) in assay [10]; 32.1% in assay [11]; 59% in [12]. Besides, the growth in assay [13] was 91.6%; in [14], 56.6%; in [15] it was 6.01% (active); in assay [16] it was 4.48% (active); in assay [17] it was 19.5%; in assay [18], 34.1%. The results for the growth in assay [19] and in assay [20] were 4.03% (active) and 57.8%, respectively.

Consider `COc1ccc2sc3c(NCCCN(C)C)nc4ccccc4c3c(=O)c2c1`, for which the growth in assay [1] was 41.3%; in assay [2], -21.9% (active); in [3] it was 58%; in [4], -6.11% (active); in assay [5], 44.1%; in assay [6], 66.4%. Besides, the growth was 83.7% in assay [7]; 1.35% (active) in assay [8]; 76.7% in assay [9]; -57.8% (active) in assay [10]; 50.2% in assay [11]; -47.5% (active) in assay [12]. The growth in [13] was 53.5%; in [14], 71.4%; in assay [15] it was -1.18% (active); in [16], 63%; in [17] it was 66.4%; in assay [18] it was 77.3%. Besides, the growth in [19] is -100% (active); in [20], -73.1% (active).

Regarding `COc1cccc(OC)c1C(=O)N[C@@H]1C(=O)N2[C@@H]1SC(C)(C)[C@@H]2C(=O)O`, the growth in assay [1] is 115%; in [2] it was 110%; in [3], 93.9%; in [4] it was 102%; in [5], 125%; in assay [6], 109%. For the same compound, the growth was 105% in assay [7]; 108% in assay [8]; 103% in assay [9]; 97.9% in assay [10]; 108% in assay [11]; 98.9% in assay [12]. The growth was 98.9% in assay [13]; 107% in assay [14]; 106% in [15]; 86.3% in assay [16]; 105% in assay [17]; 109% in assay [18]. The growth in assay [19] is 100%; in [20], 105%.

As to `COc1cccc(-c2nc(-c3ccc(NC(=O)C(C)C)cc3)[nH]c2-c2ccnc(Br)c2)c1`, the growth in assay [1] was 61.4%; in [2], 1.17% (active); in assay [3], 34.4%; in [4], 52.3%; in assay [5], -31% (active); in [6] it was 51.6%. The growth in [7] is -42.9% (active); in [8], 16%; in assay [9], 52.8%; in assay [10], 40.2%; in assay [11], 7.17% (active); in assay [12] it was 23%. Besides, the growth in [13] was 10.5%; in [14] it was 44.6%; in assay [15] it was 32%; in assay [16], 18.7%; in assay [17], 6.14% (active); in assay [18] it was 37.1%. In addition, the growth in assay [19] is 15.2%; in [20], 47%.

`COc1ccc(-c2nc(NN)c3c(C)nn(-c4ccc(F)cc4)c3n2)cc1`: the growth was 37.9% in [1]; 17.8% in assay [2]; 61.5% in [3]; 53.1% in assay [4]; 51% in [5]; 46.3% in [6]. The growth in assay [7] was 27.8%; in assay [8], 36.2%; in assay [9] it was 45.3%; in assay [10], 26.4%; in assay [11] it was 31.2%; in assay [12], 7.11% (active). Also, the growth in [13] was 23.3%; in assay [14], 35.1%; in assay [15], 27.1%; in [16], 42.3%; in assay [17], 40.7%; in assay [18] it was 36.2%. In addition, the growth in assay [19] is 41.9%; in assay [20] it was 61.4%.

For `NCCNc1nc2ccccc2c2c(=O)c3cc(F)ccc3sc12`, the growth in [1] is 65.9%; in assay [2], 1.61% (active); in assay [3], 96.2%; in assay [4], 33.7%; in assay [5], 77.8%; in [6] it was 66.9%. The growth in assay [7] was 102%; in assay [8], 82.7%; in assay [9] it was 103%; in assay [10], 77.4%; in assay [11], 51.2%; in assay [12] it was 14.4%. Besides, the growth is 71.2% in assay [13]; 78.1% in [14]; 64.7% in assay [15]; 80.2% in assay [16]; 93.9% in [17]; 102% in assay [18]. Besides, the growth was 24.2% in assay [19] and 107% in assay [20].

`CCC(=O)Nc1ccc(-c2nc(-c3cccc(OC)c3)c(-c3ccnc(Br)c3)[nH]2)cc1`: the growth was 70.6% in assay [1]; 24.1% in assay [2]; 69.4% in assay [3]; 71.8% in assay [4]; -22.8% (active) in [5]; 75.8% in assay [6]. Further, the growth in assay [7] is 16.1%; in assay [8], 51.1%; in [9], 74.4%; in assay [10] it was 63.1%; in assay [11], 21.5%; in [12] it was 54.7%. Moreover, the growth is 15.9% in [13]; 67.8% in assay [14]; 53.4% in assay [15]; 39.4% in assay [16]; 47.8% in assay [17]; 48.8% in assay [18]. Further, the growth was 43.3% in [19] and 66% in [20].
